Values joined by “and” are separate entries in the source; they are usually repeats but may differ in a detail not shown here. Equal values may be shown once. Results filed as inconclusive are left out. Where a call stands in place of a potency, no number is given. The source holds several records for some structures; these can differ, active in one and inactive in another. Active and inactive are the calls of the source. Calls follow the shape of the dose curve; as a rule, active = well fitted curve in the direction sought with a large enough effect in the repeat runs; inconclusive = weak or mixed curves; inactive = no such curve, though single readings can be large; an effect the other way counts as inactive or inconclusive.
Key:
[1] = A CellTox Green Cytotoxicity Assay to monitor cytotoxicity in HEK293 cells - 40 hour (AID 1224871); also: nearly all actives have a fitted effect of over 45% in size; also: potency is read from the fitted curve at half-maximal effect
Summary of the method: (§1)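 Seeding of HEK293 cells together with cytotoxicity dye preceded a 5 h incubation at 37 C/5% CO2. Test compounds in DMSO were then added and fluorescence monitored across 40 h.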

[2] = qHTS RealTime-Glo MT Cell Viability Assay in HEK293 cells - 16 hour (AID 1224872); also: top concentration of the series differs between compounds; nearly all actives have a fitted effect of over 50% in size
Summary of the method: (§2)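 Reads taken at 0, 8, 16, 24, 32 and 40 h from the same wells. HEK293 cells (600/well) carried RealTime-Glo reagents from seeding, with compound added after a 5 h settle at 37 C.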

[3] = qHTS RealTime-Glo MT Cell Viability Assay in HepG2 cells - 8 hour (AID 1224873); also: nearly all actives have a fitted effect of over 55% in size
Summary of the method: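 HepG2 cells mixed with RealTime-Glo MT reagents (NanoLuc plus cell-permeant prosubstrate) were seeded at 600 cells/well, incubated 5 h at 37 C/5% CO2, then pinned with compounds in DMSO; nonlytic luminescence tracked viability during 40 h treatment.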

[4] = qHTS RealTime-Glo MT Cell Viability Assay in HEK293 cells - 40 hour (AID 1224874); settings: RealTime-Glo luminescence; max response: stronger effect = lower value; also: nearly all actives have a fitted effect of over 50% in size
Summary of the method: (§3)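 Tox21 screen in HEK293 using RealTime-Glo MT chemistry, with cells and reagent co-dispensed. Luminescence proportional to viable cell number was captured at intervals during 40 h compound exposure at 37 C.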

[5] = A CellTox Green Cytotoxicity Assay to monitor cytotoxicity in HEK293 cells - 24 hour (AID 1224875); also: nearly all actives have a fitted effect of over 45% in size; also: potency is read from the fitted curve at half-maximal effect
Summary of the method: as §1

[6] = A CellTox Green Cytotoxicity Assay to monitor cytotoxicity in HepG2 cells - 16 hour (AID 1224876); also: nearly all actives have a fitted effect of over 45% in size; also: potency is read from the fitted curve at half-maximal effect
Summary of the method: (§4)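 Nonlytic assay: viable cells exclude the dye, so fluorescence scales with cell death. HepG2 at 600 cells/well, compounds added after 5 h, signal read across 40 h.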

[7] = qHTS RealTime-Glo MT Cell Viability Assay in HepG2 cells - 32 hour (AID 1224877); also: nearly all actives have a fitted effect of over 55% in size
Summary of the method: (§5)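 HepG2 suspension premixed with RealTime-Glo reagents is plated at 600 cells per well and left 5 h at 37 C/5% CO2. Compounds in DMSO then go in, and bioluminescence reflecting viable cell number is recorded over 40 h.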

[8] = A CellTox Green Cytotoxicity Assay to monitor cytotoxicity in HepG2 cells - 24 hour (AID 1224878); also: nearly all actives have a fitted effect of over 45% in size; also: potency is read from the fitted curve at half-maximal effect
Summary of the method: as §4

[9] = A CellTox Green Cytotoxicity Assay to monitor cytotoxicity in HepG2 cells - 40 hour (AID 1224879); also: nearly all actives have a fitted effect of over 40% in size; also: potency is read from the fitted curve at half-maximal effect
Summary of the method: as §4

[10] = qHTS RealTime-Glo MT Cell Viability Assay in HEK293 cells - 0 hour (AID 1224880)
Summary of the method: as §3

[11] = A CellTox Green Cytotoxicity Assay to monitor cytotoxicity in HEK293 cells - 32 hour (AID 1224881); also: nearly all actives have a fitted effect of over 40% in size; also: potency is read from the fitted curve at half-maximal effect
Summary of the method: as §1

[12] = A CellTox Green Cytotoxicity Assay to monitor cytotoxicity in HepG2 cells - 0 hour (AID 1224882); also: nearly all actives have a fitted effect of over 35% in size
Summary of the method: as §4

[13] = A CellTox Green Cytotoxicity Assay to monitor cytotoxicity in HepG2 cells - 32 hour (AID 1224883); also: nearly all actives have a fitted effect of over 50% in size; also: potency is read from the fitted curve at half-maximal effect
Summary of the method: as §4

[14] = A CellTox Green Cytotoxicity Assay to monitor cytotoxicity in HEK293 cells - 8 hour (AID 1224884); also: nearly all actives have a fitted effect of over 35% in size; also: potency is read from the fitted curve at half-maximal effect
Summary of the method: as §1

[15] = qHTS RealTime-Glo MT Cell Viability Assay in HepG2 cells - 16 hour (AID 1224885); also: nearly all actives have a fitted effect of over 50% in size
Summary of the method: as §5

[16] = qHTS RealTime-Glo MT Cell Viability Assay in HEK293 cells - 8 hour (AID 1224887)
Summary of the method: as §3

[17] = A CellTox Green Cytotoxicity Assay to monitor cytotoxicity in HEK293 cells - 16 hour (AID 1224888); also: nearly all actives have a fitted effect of over 35% in size
Summary of the method: as §1

[18] = qHTS RealTime-Glo MT Cell Viability Assay in HepG2 cells - 0 hour (AID 1224889); also: nearly all actives have a fitted effect of over 50% in size
Summary of the method: as §5

[19] = A CellTox Green Cytotoxicity Assay to monitor cytotoxicity in HepG2 cells - 8 hour (AID 1224890); also: nearly all actives have a fitted effect of over 45% in size
Summary of the method: as §4

[20] = qHTS RealTime-Glo MT Cell Viability Assay in HEK293 cells - 24 hour (AID 1224886)
Summary of the method: as §2

Row | SMILES | Potency [1] | Potency [2] | Potency [3] | max response [4] | Potency [5] | Potency [6] | Potency [7] | Potency [8] | Potency [9] | outcome [10] | Potency [11] | Potency [12] | Potency [13] | Potency [14] | Potency [15] | Potency [16] | Potency [17] | outcome [18] | Potency [19] | Potency [20]
1 | OCCCl | inactive | inactive | inactive | 0.0487% (inactive) | inactive | inactive | inactive | inactive | inactive | inactive | inactive | inactive | inactive | inactive | inactive | inactive | inactive | inactive | inactive | 
2 | N#CC(C#N)=C(C#N)C#N | inactive | inactive | inactive | 20.6% (inactive) | inactive | inactive | inactive | inactive | inactive | inactive | inactive | inactive | inactive | inactive | inactive | inactive | inactive |  | inactive | inactive
3 | NC(=O)CF | inactive | inactive | inactive | -4.69% (inactive) | inactive | inactive | inactive | inactive | inactive | inactive | inactive | inactive |  | inactive | inactive | inactive | inactive | inactive | inactive | inactive
4 | Nc1cc(Cl)cc(C(=O)O)c1Cl | inactive | inactive | inactive | 1.89% (inactive) and 6.4% (inactive) | inactive | inactive | inactive | inactive | inactive | inactive | inactive | inactive |  | inactive | inactive | inactive | inactive | inactive | inactive | inactive
5 | c1ccc2c(c1)-c1cccc3cccc-2c13 | inactive and 43.6 µM (active) | inactive | inactive | -7% (inactive) and -12.1% (inactive) | inactive | inactive | inactive | inactive | inactive | inactive | inactive | inactive | inactive | inactive | inactive | inactive | inactive |  | inactive | 
6 | CC(=O)OC(c1ccccc1)C(Cl)(Cl)Cl (stereo not drawn) | 19.5 µM (active) | inactive | inactive | -15.9% (inactive) | 19.5 µM (active) | 21.9 µM (active) | inactive | 21.9 µM (active) | 21.9 µM (active) | inactive | 19.5 µM (active) |  | 24.5 µM (active) | 19.5 µM (active) | inactive | inactive |  | inactive |  | 
7 | CCCBr | inactive | inactive | inactive | -3.27% (inactive) | inactive | inactive | inactive | inactive | inactive | inactive | inactive | inactive |  | inactive | inactive |  | inactive |  | inactive | 
8 | FC(Cl)(Cl)C(F)(Cl)Cl | inactive | inactive | inactive | -10.6% (inactive) | inactive | inactive | inactive | inactive | inactive | inactive | inactive | inactive | inactive | inactive | inactive | inactive | inactive |  | inactive | 
9 | NP(N)(=O)NC(=O)c1ccc(F)cc1 | inactive | inactive | inactive | 1.36% (inactive) | inactive | inactive | inactive | inactive | inactive | inactive | inactive | inactive |  | inactive | inactive |  | inactive | inactive | inactive | inactive
10 | CC1(C)CC(=O)CC(C)(C)N1[O] | inactive | inactive | inactive | 2.69% (inactive) | inactive | inactive | inactive | inactive | inactive | inactive | inactive | inactive | inactive | inactive | inactive |  | inactive | inactive | inactive | 
11 | Oc1cccc(Cl)c1 | inactive | inactive | inactive | 0.464% (inactive) | inactive | inactive | inactive | inactive | inactive | inactive | inactive | inactive |  | inactive | inactive | inactive | inactive | inactive | inactive | 
12 | CCCC[N+]1(C)[C@@H]2CC(OC(=O)[C@H](CO)c3ccccc3)C[C@H]1[C@@H]1O[C@@H]12 (stereo partly drawn) | inactive | inactive | inactive | 2.06% (inactive) | inactive | inactive | inactive | inactive | inactive | inactive | inactive | inactive |  | inactive | inactive |  | inactive | inactive | inactive | inactive
13 | Cc1ccccc1 | inactive | inactive | inactive | 11.7% (inactive) | inactive | inactive | inactive | inactive | inactive | inactive | inactive | inactive | inactive | inactive | inactive |  | inactive | inactive | inactive | 
14 | CCCCC(CC)COC(=O)c1c(Br)c(Br)c(Br)c(Br)c1C(=O)OCC(CC)CCCC (stereo not drawn) | inactive | inactive | inactive | -1.1% (inactive) | inactive | inactive | inactive | inactive | inactive | inactive | inactive | inactive |  | inactive | inactive | inactive | inactive |  |  | inactive
15 | CCSCc1ccccc1OC(=O)NC | inactive | inactive | inactive | -1.43% (inactive) | inactive | inactive | inactive | inactive | inactive | inactive | inactive | inactive |  | inactive | inactive | inactive | inactive | inactive | inactive | inactive
16 | O=C=NC1CCCCC1 | inactive | inactive | inactive | 8% (inactive) | inactive | inactive | inactive | inactive | inactive | inactive | inactive | inactive |  | inactive | inactive | inactive | inactive | inactive |  | inactive
17 | CCCC(C)(COC(N)=O)COC(=O)NC(C)C (stereo not drawn) | inactive | inactive | inactive | -11.3% (inactive) and 0.58% (inactive) | inactive | inactive | inactive | inactive | inactive | inactive | inactive | inactive |  | inactive | inactive | inactive | inactive | inactive | inactive | inactive
18 | CCNC(=O)NC(=O)/C(C#N)=N/OC | inactive | inactive | inactive | 18.1% (inactive) | inactive | inactive | inactive | inactive | inactive | inactive | inactive | inactive |  | inactive | inactive | inactive | inactive | inactive | inactive | inactive
19 | O=C(O)c1ccc(=O)[nH]c1 | inactive | inactive | inactive | 5.8% (inactive) | inactive | inactive | inactive | inactive | inactive | inactive | inactive | inactive |  | inactive | inactive |  | inactive | inactive | inactive | inactive
20 | OC[P+](CO)(CO)CO | inactive | inactive | inactive | 5.15% (inactive) and -10.7% (inactive) | inactive | inactive | inactive | inactive | inactive | inactive | inactive | inactive |  | inactive | inactive | inactive | inactive | inactive | inactive | inactive
21 | O=C(O)c1cc(Cl)ccc1Cl | inactive | inactive | inactive | 8.52% (inactive) | inactive | inactive | inactive | inactive | inactive | inactive | inactive | inactive |  | inactive | inactive | inactive | inactive | inactive |  | inactive
22 | C=CC(C)(CCC=C(C)C)OC(=O)c1ccccc1N (stereo not drawn) | inactive | inactive | inactive | -1.39% (inactive) | inactive | inactive | inactive | inactive | inactive | inactive | inactive | inactive | inactive | inactive | inactive |  | inactive |  | inactive | 

— PubChem BioAssay (Tox21)
